High-throughput results: PubChem BioAssay, National Center for Advancing Translational Sciences (NCATS)
An excerpt weighted towards active compounds, which were near 21% of everything screened.
CHX counter = Cycloheximide Counterscreen for Small Molecule Inhibitors of Shiga Toxin; cell reporter, cycloheximide protein synthesis inhibition counterscreen; max response, %; hit rate 12% among 300,000; in the data active means max response mostly above about 13%, no sharp cut-off; inactive means mostly below about 14%; further: read at 38.3 µM for the half of the compounds with a filed dose; 0% is about no effect
Shiga toxin inh = A qHTS for Small Molecule Inhibitors of Shiga Toxin; hit rate 9.2% among 290,000; AID 2315, 2010; Vero cells, Shiga toxin protein synthesis inhibition reporter; inhibition, % at 38.7 µM; in the data active means inhibition mostly above about 28%, no sharp cut-off; inactive means mostly below about 43%; further: 0% is about no effect
Pf growth 96h = Primary qHTS for delayed death inhibitors of the malarial parasite plastid, 96 hour incubation; P. falciparum luciferase reporter growth, 96 h; AID 504834, 2011; hit rate 6.9% among 320,000; Potency, µM (top dose mostly 28.7 µM), for inactives: at the highest dose activity change, negative = inhibition, usual class: inhibitors; further: potency means the concentration at half of the fitted maximal effect; on the % scale 0 is the no-effect control and ±100 the full control effect
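Delayed-death screen, second-generation endpoint: infected erythrocytes, 2% hematocrit, 0.05% parasitemia final; 96 hours at 37 C, 5% CO2; luciferase detection reagent; luminescence decrease equals reduced growth.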
HCV inh = qHTS Assay for Inhibitors of Hepatitis C Virus (HCV) | Huh7.5.1 HCVcc-Cre infection, luciferase reporter, 44 h | Potency, µM (highest dose often 41.8 µM), for the others: top-dose activity change, negative = inhibition, actives largely listed as inhibitors | hit rate 3.4% among 340,000; further: potency means the concentration at half of the fitted maximal effect; on the % scale 0 is the no-effect control and ±100 the full control effect
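Infectious HCV cell culture screen: compound-treated cells (1,000/well, pre-plated 4 h) are infected with HCVcc-Cre at roughly 0.5 moi and grown 44 h. Infection is quantified by luciferase signal after 15 min substrate incubation at room temperature.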
HCMV inh = qHTS Assay for inhibitors of the human cytomegalovirus (HCMV). hit rate 4.5% among 410,000. activity change, negative = inhibition, % at 57.5 µM. HFF cells, HCMV-luciferase reporter, 72 h; stronger effect = lower value; in the data active means activity change below about -60%; inconclusive means no clear call, values can overlap the other calls; inactive means above about -39%; further: on the % scale 0 is the no-effect control and ±100 the full control effect
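Inhibition of viral replication was scored as loss of reporter luminescence in HFFs infected with HCMV-luciferase (MOI 1 PFU/cell) for 72 h; compounds tested at 2 doses, normalized to buffer and Salinomycin controls.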
Pf growth 48h = Primary qHTS for delayed death inhibitors of the malarial parasite plastid, 48 hour incubation | P. falciparum luciferase growth in erythrocytes, 48 h | Potency, µM (highest dose often 28.7 µM), inactives show at the top dose activity change, negative = inhibition, most hits filed as inhibitors | hit rate 5.9% among 310,000 | AID 504832, 2011; further: potency means the concentration at half of the fitted maximal effect; on the % scale 0 is the no-effect control and ±100 the full control effect
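In quantitative HTS format, infected erythrocytes bearing luciferase-reporter parasites were treated for a single generation at 37 C. Luminescence after adding detection reagent served as the growth measure.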
The depositor's hits bear a star. Unless noted, the call rests on the fitted dose curve; in most records, active means well fitted inhibition curve with a large enough effect; inconclusive means small, poorly fitted or top-dose-only effect, or another doubt; inactive means no such curve, though single readings can be large or run the other way.

`CC(/C=C/C(=O)c1ccc(C)cc1)=C\c1ccccc1` gave CHX counter 18*, Shiga toxin inh 22, Pf growth 96h 156%, HCV inh -7%, HCMV inh 77 and Pf growth 48h 80%.
`COC(=O)c1ccc(CN2CCSC2=N)cc1` gave CHX counter -2, Shiga toxin inh -4, Pf growth 96h inconclusive, HCV inh 19%, HCMV inh 6 and Pf growth 48h 6%.
Screening CCC(=O)c1ccc(OCc2ccc(C(=O)OC)o2)c(OC)c1 returned CHX counter 28*, Shiga toxin inh 52, Pf growth 96h 0%, HCV inh -15%, HCMV inh 14 and Pf growth 48h -38%.
`COc1ccccc1NC(=O)N1c2ccccc2Sc2ccccc21` gave HCMV inh 24.
Screening O=C(COc1ccc(S(=O)(=O)N2CCCC2)cc1)NCc1ccccn1 returned CHX counter -5, Shiga toxin inh -8, Pf growth 96h 45%, HCV inh 11%, HCMV inh 7 and Pf growth 48h 0%.
CC(On1c(-c2ccccc2)nc2ccc(Cl)cc21)C(=O)O (stereo not drawn) was read as CHX counter 28*, Shiga toxin inh 56*, Pf growth 96h 15%, HCV inh -3%, HCMV inh 46 and Pf growth 48h 14%.
For COc1ccc(NC(=O)CSc2nc3nc(C)c(Cc4ccccc4Cl)c(C)n3n2)cc1OC the results were HCMV inh -5.
C=CCN(c1ccccc1)S(=O)(=O)c1ccc2c(c1)NC(=O)C(C)C(=O)N2 (stereo not drawn) was read as CHX counter 1, Shiga toxin inh 6, Pf growth 96h 18%, HCV inh 11%, HCMV inh 11 and Pf growth 48h 9%.
For Cc1ccc(Nc2nc(N)c(C#N)c(CC#N)c2C#N)cc1 the results were CHX counter -2, Shiga toxin inh 12, Pf growth 96h 81%, HCV inh -13%, HCMV inh 50 and Pf growth 48h 20%.
Screening CC1Nc2ncnc(N3CCN(c4ccccc4)CC3)c2N(Cc2ccc(Br)cc2)C1=O (stereo not drawn) returned Pf growth 96h inconclusive, HCV inh inconclusive, HCMV inh 27 and Pf growth 48h 13µM*.
COc1ccccc1OCCn1c(COc2cc(C)ccc2C)nc2ccccc21 was read as HCMV inh 44.
For Cc1ccc(-c2cc(=O)c3cc(F)ccc3[nH]2)cc1 the results were CHX counter 16*, Shiga toxin inh 18, Pf growth 96h 10µM*, HCV inh -6%, HCMV inh 0 and Pf growth 48h inconclusive.
For CCCCN1C(=O)CC(Sc2ncccc2C(=O)O)C1=O (stereo not drawn) the results were CHX counter 1, Shiga toxin inh -14, Pf growth 96h 20%, HCV inh 17%, HCMV inh 4 and Pf growth 48h -8%.
CC12CC3CC(C)(C1)CC(C(=O)NCc1ccncc1)(C3)C2 was read as CHX counter -4, Shiga toxin inh -1, Pf growth 96h 72%, HCV inh 9%, HCMV inh -7 and Pf growth 48h 8%.
Screening CC(C)Cn1c2c(c(=O)[nH]c1=O)C(C(F)(F)F)(C(F)(F)F)N=C(CCC1CCCCC1)N2 returned CHX counter -7, Shiga toxin inh -5, Pf growth 96h 0%, HCV inh inconclusive, HCMV inh inconclusive and Pf growth 48h 9.3µM*.
Screening COc1ccc(/C=C2/SC(=S)N(CCCC(=O)Nc3cccc(O)c3)C2=O)cc1 returned CHX counter 35*, Shiga toxin inh 45*, Pf growth 96h inconclusive, HCV inh inconclusive, HCMV inh -97* and Pf growth 48h 15µM*.
Screening Cc1ccc(NC(=O)c2ccc(Cl)c(S(=O)(=O)N3CCc4ccccc43)c2)nc1 returned HCV inh inconclusive and HCMV inh -79*.
For COc1cc(OC)c(CN2CCC(CO)(CCOc3ccccc3)CC2)c(OC)c1 the results were CHX counter -8, Shiga toxin inh -7, Pf growth 96h 0%, HCV inh inconclusive, HCMV inh inconclusive and Pf growth 48h inconclusive.
Screening COc1ccccc1N(CC(=O)NC1CCCCC1)C(=O)c1cnn(C(C)C)c1 returned CHX counter -1, Shiga toxin inh -4, Pf growth 96h inconclusive, HCV inh 0%, HCMV inh 36 and Pf growth 48h inconclusive.
For CCOc1ccc(S(=O)(=O)N2CCN(C(=O)c3oc4ccc(OC)cc4c3C)CC2)cc1 the results were Pf growth 96h inconclusive, HCV inh inconclusive, HCMV inh -11 and Pf growth 48h 10µM*.
`O=C(CSCc1c(F)cccc1Cl)Nc1ccccc1C(=O)N1CCOCC1` gave CHX counter 1, Shiga toxin inh -6, Pf growth 96h 0%, HCV inh 0%, HCMV inh -29 and Pf growth 48h 7%.
For CCOc1ccc(C(=O)NC(=S)Nc2ccccc2N2CCCCC2)cc1[N+](=O)[O-] the results were CHX counter 11, Shiga toxin inh -4, Pf growth 96h 37%, HCV inh inconclusive, HCMV inh -20 and Pf growth 48h inconclusive.
Screening CCN(CC)Cc1c[nH]c2ccccc12 returned CHX counter 28, Shiga toxin inh 59, Pf growth 96h 8.3µM*, HCV inh -8%, HCMV inh 63 and Pf growth 48h inconclusive.
Screening CCCN(CCC)Cc1c(C(=O)N/N=C/C(C)=C\c2ccco2)nnn1-c1nonc1N returned CHX counter -2, Shiga toxin inh -6, Pf growth 96h inconclusive, HCV inh 8.9µM*, HCMV inh inconclusive and Pf growth 48h inconclusive.
Screening Cc1ccc(S(=O)(=O)c2cc(N3CCOCC3)nc(-c3ccccc3)n2)cc1 returned CHX counter -1, Shiga toxin inh -6, Pf growth 96h 8.3µM*, HCV inh -10%, HCMV inh 4 and Pf growth 48h inconclusive.
`O=C(NCc1ccccn1)Nc1cccc(F)c1` gave CHX counter 26*, Shiga toxin inh 39*, Pf growth 96h 13%, HCV inh 16%, HCMV inh -12 and Pf growth 48h -4%.
